Test results from the supplement of paper PMC6718421.
± gives the uncertainty stated by the source.

These compounds were tested on Caenorhabditis elegans N2 (wild type) (assay: animals with crystals or spheres in anterior pharynx; higher = more object (crystal/sphere) accumulation). Details: 30 µM; 48 h; genotype: wild type N2; stage: L1 start.
Description: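 Synchronized wild-type (N2) C. elegans L1 larvae (50 per well) were incubated in liquid NGM with E. coli HB101 and 30 uM of each wactive for 48 h. Live worms were scored by DIC and polarized-light microscopy for birefringent crystals or non-birefringent spheres in the anterior pharynx. At least 3 biological replicates were run with at least 20 worms each; the value is the mean % of animals carrying objects.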

| Structure (SMILES) | animals [%] |
| --- | --- |
| Ic1cccc(-c2nnc(-c3ccccc3)o2)c1 [wact-51] | 51.5 ± 14 |
| c1ccc(-c2noc(-c3cccs3)n2)cc1 [wact-7] | 0 |
| Clc1ccc(-c2cn3ccsc3n2)cc1 [wact-1] | 0 |
| O=C1CC(N2CCN(c3ccc([N+](=O)[O-])cc3)CC2)C(=O)N1c1ccccc1F (stereo not drawn) [wact-56] | 0 |
| O=[N+]([O-])c1ccc(-n2ccc3ccccc32)cc1 [wact-213] | 40.3 ± 22 |
| O=C(NCCCCc1ccccc1)c1ccccc1F [wact-400] | 0 |
| c1ccc2nc(-c3nc4ccccc4o3)ccc2c1 [wact-40] | 12.5 ± 2.8 |
| C=CCSc1nnc(-c2ccc(Cl)cc2Cl)o1 [wact-5] | 0 |
| c1ccc(CSc2nnc(-c3ccccc3)o2)cc1 [wact-38] | 95.5 ± 3 |
| O=[N+]([O-])c1ccc(N2CCN(CC3CC4C=CC3C4)CC2)cc1 (stereo not drawn) [wact-46] | 0 |
| O=C(Nc1cccc(Cl)c1)N1CCN(c2ccc([N+](=O)[O-])cc2)CC1 [wact-31] | 0 |
| O=C(Nc1ccc(-c2nc3ccccc3s2)cc1)c1ccccc1F [wact-415] | 100 |
| O=[N+]([O-])c1ccc(N2CCN(CC3CCCCC3)CC2)cc1 [wact-45] | 0 |
| CCCc1nc(-c2ccc(-c3ccc(F)cc3)cc2)no1 [wact-390] | 88.33 ± 0.88 |
| Brc1ccc(-c2nnc(-c3ccccc3)o2)cc1 [wact-425] | 34.5 ± 9.2 |
| Cc1ccc(-c2cnc(-c3ccncc3)o2)cc1 [wact-23] | 0 |
| COc1ccccc1CNC(=O)c1ccccc1I [wact-402] | 0 |
| c1csc(-c2cnc3ccccc3n2)c1 [wact-21] | 0 |
| O=C(Nc1ccc(I)cc1)c1ccco1 [wact-27] | 10 ± 8.3 |
| O=[N+]([O-])c1ccc(N2CCN(CC3CC=CCC3)CC2)cc1 (stereo not drawn) [wact-47] | 0 |
| CCSc1nnc(-c2ccc(Cl)cc2Cl)o1 [wact-4] | 0 |
| COc1ccc(C=Cc2ccccn2)cc1 [wact-622] | 0 |
| Cc1ccccc1C(=O)NCCc1ccccc1 [wact-406] | 0 |
| O=C(c1ccc(Br)cc1)N1CCN(c2ccc([N+](=O)[O-])cc2)CC1 [wact-381] | 99.5 ± 0.5 |
| O=[N+]([O-])c1ccc(CSc2ccc(Cl)cc2)cc1 [wact-3] | 52.6 ± 13 |
| Fc1ccc(-c2cn3ccsc3n2)cc1 [wact-433] | 0 |
| CCC1CCC(N2CCN(c3ccc([N+](=O)[O-])cc3)CC2)CC1 (stereo not drawn) [wact-6] | 3.24 ± 3 |
| CCOc1ccc(-c2cnc3ccccc3n2)cc1 [wact-24] | 69.5 ± 6.4 |
